From PubChem
Compounds with a hit are over-represented: about 15% of the library has one in this group of screens.
Sm TGR block: qHTS Assay for the Inhibitors of Schistosoma Mansoni Peroxiredoxins | 360,000 tested, 3% active | Potency, µM (doses to about 114 µM), for inactives: at the highest dose activity change, negative = inhibition, most hits filed as inhibitors | purified TGR, DTNB reduction, TNB absorbance 405 nm | AID 485364, 2010; further: potency means the concentration at half of the fitted maximal effect; on the % scale 0 is the no-effect control and ±100 the full control effect; nearly all actives have a fitted effect of over 60% in size
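TGR 20 nM + NADPH 100 uM (dispensed conc.), cpd preinc 15 min RT; start with NADPH (500 uM addition) then DTNB (15 mM addition). Kinetic TNB absorbance, 405 nm filter. Four-parameter Hill fit across titration.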
Pf growth 96h: Primary qHTS for delayed death inhibitors of the malarial parasite plastid, 96 hour incubation. P. falciparum luciferase reporter growth, 96 h. Potency, µM (titrated, usually from 28.7 µM), inactives show at the highest dose activity change, negative = inhibition, most hits filed as inhibitors. 320,000 tested, 6.9% active; further: potency means the concentration at half of the fitted maximal effect; on the % scale 0 is the no-effect control and ±100 the full control effect
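P. falciparum expressing integrated firefly luciferase, in erythrocytes at 2% hematocrit, 0.05% parasitemia, incubated with compounds 96 h at 37 C, 5% CO2. Growth inhibition read as loss of luminescence; two-generation exposure targets delayed-death apicoplast inhibitors.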
HCMV inh: qHTS Assay for inhibitors of the human cytomegalovirus (HCMV); activity change, negative = inhibition, % at 57.5 µM; 410,000 tested, 4.5% active; HFF cells, HCMV-luciferase reporter, 72 h; stronger effect = lower value; AID 1259415, 2018; in the data active means activity change below about -60%; inconclusive means no clear call, values can overlap the other calls; inactive means above about -39%; further: on the % scale 0 is the no-effect control and ±100 the full control effect
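Cell-based, HFFs, 1000 cells/well, 16 h 37C; cpds in DMSO + HCMV-luc, MOI 1 PFU/cell; 72 h 37C; OneGlo luminescence after 5 min RT; norm. to buffer vs Salinomycin 10uM.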
HCV inh: qHTS Assay for Inhibitors of Hepatitis C Virus (HCV); Potency, µM (top dose mostly 41.8 µM), without a hit: top-dose activity change, negative = inhibition, hits mostly inhibitors; AID 651820, 2012; Huh7.5.1 HCVcc-Cre infection, luciferase reporter, 44 h; 340,000 tested, 3.4% active; further: potency means the concentration at half of the fitted maximal effect; on the % scale 0 is the no-effect control and ±100 the full control effect
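Luciferase read-out (15 sec integration) after a 15 min room-temperature substrate step quantifies HCVcc-Cre infection. Cells, 1,000 per well, had compound added 4 h post-plating, then virus at ~0.5 moi, and were cultured 44 h.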
Pf growth 48h: Primary qHTS for delayed death inhibitors of the malarial parasite plastid, 48 hour incubation | Potency, µM (doses to about 28.7 µM), without a hit: at the highest dose activity change, negative = inhibition, actives largely listed as inhibitors | P. falciparum luciferase growth in erythrocytes, 48 h | 310,000 tested, 5.9% active; further: potency means the concentration at half of the fitted maximal effect; on the % scale 0 is the no-effect control and ±100 the full control effect
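Read-out is firefly luciferase luminescence from an integrated reporter in P. falciparum, so falling signal marks reduced parasite growth. Infected erythrocytes were at 2% hematocrit and 0.1% parasitemia (final) in Albumax-supplemented RPMI 1640.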
SARS PLP yeast: qHTS of Yeast-based Assay for SARS-CoV PLP; S. cerevisiae expressing SARS-CoV PLpro, growth rescue; Potency, µM (titrated, usually from 32.9 µM), without a hit: at the top dose activity, positive = growth rescue, hits mostly activators; 330,000 tested, 0.19% active; calls by dose curve; further: potency means the concentration at half of the fitted maximal effect; 0% is about no effect; nearly all actives have a fitted effect of over 55% in size
Active calls of the source: *; ? = inconclusive; / = no result given; [ ] = another dose, or the depositor's remark. Unless noted, the call rests on the fitted dose curve; in most records, active means well fitted curve in the direction sought with a large enough effect; inconclusive means small, poorly fitted or top-dose-only effect, or another doubt; inactive means no such curve, though single readings can be large; an effect the other way counts as inactive or inconclusive.

SMILES | Sm TGR block | Pf growth 96h | HCMV inh | HCV inh | Pf growth 48h | SARS PLP yeast
[O-][n+]1ccccc1/C=C/c1ccccc1 | / | / | 13 | 10% | / | /
CC(C)(C)c1ccc2c(c1)OC(C(=O)N/N=C/c1ccc([N+](=O)[O-])o1)CO2 (stereo unspecified) | ? | 2.9µM* | -6 | ? | ? | -4%
CN(C(=O)CSc1nccc(=O)[nH]1)C1CCCCC1 | / | / | 5 | 6% | / | 4%
COc1ccc(/C=N/n2c(C)nc3ccccc3c2=O)cc1 | -12% | 67% | -7 | 14% | 49% | -13%
Cn1c(SCc2ccccc2C#N)nc2ccccc2c1=O | -18% | 0% | -9 | -14% | 0% | 2%
CC1(C(=O)NS(=O)(=O)c2cccs2)CCN1C(=O)CC1CCCCC1 (stereo unspecified) | / | / | 8 | / | / | /
CCCCN1CC(COCc2ccccc2)Oc2cccc(NCc3cc(OC)c(OC)c(OC)c3)c2S1(=O)=O (stereo unspecified) | / | / | -15 | / | / | /
O=C(CC1Oc2ccccc2NC1=O)NCc1ccccc1 (stereo unspecified) | 0% | -5% | -16 | -14% | / | 2%
CCOC(=O)c1c(NC(=O)c2ccoc2C)sc(C(=O)N(C)C)c1C | -9% | 10µM* | -37 | -16% | / | 24%
COc1ccc(CCNC(=O)Cn2cc(C(=O)c3ccc(Cl)cc3)c(=O)c3ccc(C)nc32)cc1OC | 8% | / | 27 | / | / | /
O=C1ON=C(c2ccccc2)/C1=C\c1ccco1 | 25µM* | 9% | -3 | 17% | 35% | 0%
COc1ccc(CNC(=O)c2ccc(N3CCC4(CC3)CC(c3ccc(Cl)cc3)=NO4)c([N+](=O)[O-])c2)cc1 | / | / | ? | 0.89µM* | / | /
CC1(C)CC(=O)C(C=NCCN2CCOCC2)=C(O)C1 | ? | 5% | -29 | 17% | 37% | -1%
CCCSc1nc(C)c2cc(C)cc(C)c2n1 | ? | ? | 7 | 1% | 8% | -17%
Cc1cc(C)nc(NC(=NCCc2c[nH]c3ccccc23)NC(=O)Nc2ccccc2)n1 | 7% | 4.7µM* | ? | ? | 5.2µM* | -13%
COc1ccc(C(c2nnnn2Cc2ccccc2)N2CCN(C(=O)c3ccco3)CC2)cc1OC (stereo unspecified) | 0% | 3.7µM* | -21 | -1% | ? | 0%
CCN(CC)c1ccc(/C=N\NC(=O)c2cccc3cc[nH]c23)cc1 | -12% | -29% | -63* | ? | 3% | -1%
Cc1ccc(S(=O)(=O)Nc2nc3ccccc3nc2NCc2ccco2)cc1 | 13µM* | / | 39 | 1% | 118% | -12%
COc1ccc(-c2noc(CCC(=O)Nc3ccc4c(c3)OCCO4)n2)cc1 | 4% | 0.59µM* | -35 | ? | 15% | 15%
CC(=O)Nc1cccc(NC(=O)c2ccc(COc3ccccc3)cc2)c1 | -2% | 92% | 57 | ? | 59% | 3%
Clc1ccccc1CSC1=NCCN1 | -23% | 23% | 3 | -8% | 15µM* | 1%
COCCCNC(=O)c1cccn2c(=O)c3cc4ccccc4cc3nc12 | 0% | 55% | -81* | -26% | 69% | -6%
O=C(c1cccc(NC2=NC3CS(=O)(=O)CC3S2)c1)N1CCN(c2cccc(Cl)c2)CC1 (stereo unspecified) | 2% | -5% | -19 | 14% | -12% | -5%
COc1ccc(CCNC(=O)c2ccc(N(C)S(=O)(=O)c3ccc(C)cc3)cc2)cc1OC | -2%[57.1 µM] | -9% | -22 | 10µM* | ? | -1%
